An excerpt weighted towards active compounds, which were near 2.4% of everything screened.
FEN1 inh: qHTS Assay for the Inhibitors of Human Flap endonuclease 1 (FEN1); P39748; Potency, µM (highest dose often 114 µM), for inactives: at the top dose activity change, negative = inhibition, hits mostly inhibitors; Recombinant FEN1 flap cleavage, fluorescence, 15 min; 0.35% of 390,000 active; also: % is scaled to controls: 0 for no effect and ±100 for the full control effect; nearly all actives have a fitted effect of over 65% in size
Target sequence (P39748 whole entry, looked up): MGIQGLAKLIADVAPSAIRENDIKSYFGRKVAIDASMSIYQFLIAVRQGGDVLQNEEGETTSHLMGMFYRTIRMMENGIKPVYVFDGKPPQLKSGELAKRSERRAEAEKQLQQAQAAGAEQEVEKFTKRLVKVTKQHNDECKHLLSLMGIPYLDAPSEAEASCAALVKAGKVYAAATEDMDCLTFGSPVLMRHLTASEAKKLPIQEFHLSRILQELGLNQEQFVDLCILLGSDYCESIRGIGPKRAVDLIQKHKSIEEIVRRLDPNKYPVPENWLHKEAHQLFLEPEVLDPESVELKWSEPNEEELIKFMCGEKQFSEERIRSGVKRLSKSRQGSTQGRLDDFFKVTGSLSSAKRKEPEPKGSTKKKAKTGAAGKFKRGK
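Potency values derive from four-parameter Hill fits of normalized qHTS data. The reaction used 10 nM FEN1 preincubated 15 min at room temperature with compound, then 50 nM DNA substrate, read at 0 and 15 min.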
POLK inh: qHTS for Inhibitors of Polymerase Kappa; DNA polymerase kappa (Homo sapiens), Q9UBT6; AID 588579, 2011; purified Pol kappa, fluorescent DNA synthesis assay, 10 min; Potency, µM (highest dose often 107 µM), for inactives: top-dose activity, negative = inhibition, most hits filed as inhibitors; 0.53% of 400,000 active; also: % is scaled to controls: 0 for no effect and ±100 for the full control effect
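Readout: fluorescence, taken kinetically at 0 and 10 min. Conditions: 10 nM Pol kappa, 15 min RT compound preincubation, 50 nM substrate final. Controls: enzyme-free buffer wells.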
Pol eta inh: qHTS for Inhibitors of Polymerase Eta; DNA polymerase eta (Homo sapiens), Q9Y253; recombinant Pol eta, fluorescent DNA replication assay; Potency, µM (highest dose often 114 µM), for inactives: at the top dose activity change, negative = inhibition, usual class: inhibitors; 1.2% of 390,000 active; also: % is scaled to controls: 0 for no effect and ±100 for the full control effect
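Fluorescent replication assay: 50 nM final substrate added after a 15 min room-temperature compound preincubation with 10 nM enzyme. Signal taken at 0 min and again at 10 min.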
POLB inh: qHTS Assay for Inhibitors of DNA Polymerase Beta | P06746 | 1.3% of 340,000 active | AID 485314, 2010 | Potency, µM (highest dose often 114 µM), inactives show top-dose activity change, negative = inhibition, most hits filed as inhibitors | Pol beta primer extension/strand displacement, fluorescence kinetic; also: % is scaled to controls: 0 for no effect and ±100 for the full control effect
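Kinetic readout of DNA synthesis with strand displacement by Pol beta. Compound and 10 nM enzyme sit 15 min at room temperature; 50 nM substrate starts the reaction, read immediately and at 10 min.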
WRN inhibitor: qHTS for Inhibitors of WRN Helicase | Bifunctional 3'-5' exonuclease/ATP-dependent helicase WRN (Homo sapiens), Q14191 | WRN helicase unwinding, fluorescent forked duplex, kinetic | Potency, µM (doses to about 114 µM), for the others: top-dose activity change, negative = inhibition, most hits filed as inhibitors | 0.46% of 360,000 active | AID 651768, 2012; also: % is scaled to controls: 0 for no effect and ±100 for the full control effect; nearly all actives have a fitted effect of over 55% in size
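Kinetic fluorescence helicase assay: unwinding of a quenched forked DNA duplex (100 nM final) with 2 mM ATP final raises red fluorescence (525/598 nm). Compounds sat 15 min at room temperature with 20 nM WRN beforehand.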
Pol iota inh: qHTS for Inhibitors of Polymerase Iota | DNA polymerase iota (Homo sapiens), Q9UNA4 | Pol iota fluorescent replication assay, 10 min | Potency, µM (highest dose often 115 µM), inactives show at the highest dose activity, negative = inhibition, usual class: inhibitors | 1% of 390,000 active
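Fluorescent replication assay read twice, at 0 min and 10 min after adding 50 nM (final) substrate. Enzyme (10 nM) and compounds were first incubated 15 min at room temperature; enzyme-free buffer wells were negative controls.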
* hit, by the source's call; u = inconclusive; x = not tested or not shown; [ ] = dose if it differs, or a comment. Calls follow the shape of the dose curve; as a rule, active = well fitted curve in the direction sought with a large enough effect; inconclusive = small, poorly fitted or top-dose-only effect, or another doubt; inactive = no such curve, though single readings can be large; an effect the other way counts as inactive or inconclusive. Potency is read from the fitted curve at half-maximal effect.

SMILES | FEN1 inh | POLK inh | Pol eta inh | POLB inh | WRN inhibitor | Pol iota inh
c1ccc(-c2cc3c(-n4cccc4)ncnc3o2)cc1 | u | u | u | -11.4% | u | 79.4µM*
COc1ccc(/C=N/NC(=O)c2cc3cc(OC)c(OC)cc3[nH]2)cc1 | -31.0% | -76.2% | u | 6.31µM* | u | -21.9%
Cc1[nH]c2ccccc2c1/C=N/NC(=O)c1ccccc1 | 16.6% | 1.7% | -22.2% | -19.1% | -1.8% | -7.4%
Cc1ccc(O)c(N=CC2=C(O)c3ccccc3C2=O)c1 | -30.8% | -25.4% | 17.8µM* | u | -11.4%[11.6 µM] | u
c1ccc(Cn2nnnc2C(c2ccccc2)N2CCN(Cc3ccncc3)CC2)cc1 (configuration not stated) | 10.6% | 0.8% | x | x | x | 7.5%
O=C(OC1CCOC1=O)c1ccc(Cl)c(S(=O)(=O)N2CCCCC2)c1 (configuration not stated) | -0.1% | -11.1% | -29.7% | u | -0.8%[57.1 µM] | -1.1%
COC(=O)c1ccc(COc2ccc(/C=C(\C#N)c3nc4ccccc4[nH]3)cc2OC)o1 | -11.0% | -18.3% | u | 8.91µM* | u | 23.9%
Cc1n[nH]c(C)c1Sc1ccccc1N=Cc1cc(Cl)cc([N+](=O)[O-])c1O | 79.4µM* | u | -12.1% | u | 50.1µM* | 25.1µM*
Cc1cccc(NC(=O)CN2C(=O)CCc3ccccc32)c1C | 3.3% | -8.1% | -2.8% | 1.5% | x | u
CC(C)Cc1nnc(NC(=O)c2cc3c(s2)CCC3)s1 | -0.6% | u | -28.2% | -25.8% | -12.1%[11.6 µM] | 28.2µM*
Cc1cc(C)c(NC(=O)Cn2nnc3sc4c(c3c2=O)CCC(C(C)(C)C)C4)c(C)c1 (configuration not stated) | -7.1% | -0.1% | x | 33.1% | x | 10.1%
COc1cc(NS(=O)(=O)c2ccc(NC(=S)NC(=O)/C=C/c3ccc(F)cc3)cc2)ncn1 | 12.5% | -20.8% | -12.8% | 14.6% | -7.7% | 10.6%
CN(C)S(=O)(=O)c1ccc2c(c1)N(CC(=O)NCc1cccc(Br)c1)C(=O)CS2 | 16.4% | -0.9% | -3.5% | -5.4% | x | u
COc1ccc(-c2coc3cc(O)ccc3c2=O)cc1O | -16.8% | u | -10.7% | 25.1µM* | 2.3% | u
CCOc1ccc(OCC)c(NC(=O)C2CCCN(S(=O)(=O)c3cc(Br)cc4c3N(C(=O)CC)CC4)C2)c1 (configuration not stated) | -7.1% | -24.1% | -4.2% | -0.3% | x | 89.1µM*
COc1ccccc1CNC(=O)c1cc(S(=O)(=O)N2CCCCCC2)cn1C | 10.5% | -3.8%[60.1 µM] | -18.6% | 2.0% | x | 23.7%
O=C(NCCCc1cnc[nH]1)NCCCN(Cc1ccc(Cl)cc1)c1ccc(Br)cn1 | -5.3% | -9.8% | x | x | x | u
NCc1ccccc1CC(=O)N[C@@H]1C(=O)N2C(C(=O)O)=C(CSc3nnnn3CC(=O)O)CS[C@@H]12 | x | -13.4%[19.4 µM] | x | x | x | x
O=C(CSc1nnc(-c2ccco2)c(-c2ccco2)n1)c1ccccc1 | u | 79.4µM* | 35.5µM* | -4.6% | u | 17.8µM*
CCOc1ccc(C(=O)c2ccc(O)c(O)c2O)cc1 | x | 3.55µM* | x | x | x | x
O=C1C(C=NCc2ccncc2)=C(O)c2ccccc21 | -1.8% | -4.5% | 12.0% | -17.3% | -1.4% | 5.3%
O=C(CNS(=O)(=O)c1ccc(Br)cc1)OCc1cc(=O)n2cc(Br)ccc2n1 | x | x | x | 35.5µM* | x | x
O=C(COc1ccccc1C(=O)Nc1ccccc1)Nc1cccc(Br)c1 | -23.4% | -8.3% | x | x | x | 20.2%
CCC1CC=CC2C1C(=O)N(Cc1ccccc1)C2c1cc(C)ccc1F (configuration not stated) | -0.7% | -6.6% | x | x | x | 22.1%
CN(C)c1ccc(Cc2cc3c(O)ccc(O)c3cc(Cc3ccc(N(C)C)cc3)c2=O)cc1 | 39.8µM* | 7.94µM* | 2.24µM* | x | 12.6µM* | 3.16µM*
SMILES | FEN1 inh | POLK inh | Pol eta inh | POLB inh | WRN inhibitor | Pol iota inh
CC(=O)Nc1ccc(NC(=O)CCc2nc3sc4c(c3c(=O)[nH]2)CCCC4)cc1 | 8.8% | -43.5% | u | x | -13.0% | 39.8µM*
O=C1NC(=S)N/C1=C/c1cccc([N+](=O)[O-])c1 | 0.1% | -4.6% | u | 4.6% | -9.2% | 47.1%
CCOC(=O)N1CCc2c(sc3c2c(=O)n(Cc2ccccc2)c(=O)n3Cc2c(F)cccc2Cl)C1 | 6.0% | 2.0% | -5.6% | 13.2% | x | 55.5%
Cc1ccc(S(=O)(=O)N2CCN(c3nc(-c4ccc(CN5CCOCC5)s4)nc4ccccc34)CC2)cc1 | 7.4% | -0.7% | x | x | x | 11.8%
O=C(Nc1nc(-c2ccccc2)cs1)c1ccccc1NS(=O)(=O)c1ccc(F)cc1 | -30.8% | -11.7% | 50.1µM* | 44.7µM* | -4.5%[11.6 µM] | -25.0%
O=C(NC(Cc1ccccc1)C(=O)O)/C(=C\c1ccco1)NC(=O)c1ccco1 (configuration not stated) | -0.2% | -19.4% | -21.2% | u | -11.9% | 45.0%
CCCC(=O)Nc1sc(C)c(C)c1C#N | -4.5% | 3.8% | -18.9% | -11.4% | -7.4% | 78.4%
CCCc1nc2sc3ccccc3c(=O)c2c(=O)n1Cc1ccccc1 | 9.6% | 4.9% | -20.7% | x | -2.0% | 28.9%

Assay outcomes from PubChem BioAssay.
